Compounds without any hit were thinned out: in the full panel of roughly 83,000, 20% have a hit.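 How to read the values: 0–100, growth inhibition (40 = 60% inhibited); 0, no net growth; -100 to 0, cell death (-40 = 40% of starting cells died; -100 = all dead).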 Unmarked numbers belong to inactive results. Active and inactive are the calls of the source. How the source made its calls: active means growth percent below 10; inactive means the rest.
Key:
Assay in all cases: NCI-60 one-dose screen, 48 h (100 = growth as untreated, 0 = no growth, -100 = all killed)
Details in all cases: 10 µM unless noted
NCI-H23 lung = system: NCI-H23 lung
NCI-H226 lung = system: NCI-H226 lung
NCI-H322M lung = system: NCI-H322M lung
HOP-62 NSCLC = system: HOP-62 NSCLC
NCI-H460 lung = system: NCI-H460 lung
HOP-92 NSCLC = system: HOP-92 NSCLC
NCI-H522 lung = system: NCI-H522 lung
A549/ATCC NSCLC = system: A549/ATCC NSCLC
786-0 renal = system: 786-0 renal
COLO 205 colon = system: COLO 205 colon

SMILES	growth (NCI-H23 lung)	growth (NCI-H226 lung)	growth (NCI-H322M lung)	growth (HOP-62 NSCLC)	growth (NCI-H460 lung)	growth (HOP-92 NSCLC)	growth (NCI-H522 lung)	growth (A549/ATCC NSCLC)	growth (786-0 renal)	growth (COLO 205 colon)
O=c1[nH]ccc2nc(N3CCC(O)CC3)nc(Nc3ccc(N4CCOCC4)cc3)c12	58.2%	45.7%	83.7%	97.2%	36.2%	2.14% (active)	75.1%	29.8%	77.2%	-1.79% (active)
Cc1c(C(=O)OC(=NC2CCCCC2)NC2CCCCC2)sc2c1c(=O)nc1c(C#N)n[nH]n12	97.3%	131%	115%	89.5%	112%	-16.8% (active)	89.2%	108%	92%	120%
CCCCCc1nc2c(c3c1CCCC3)CCCC2	73.4%	88.6%	78.3%	77.6%	83%	56.2%	44.6%	72.6%	85%	89.4%
N#Cc1c(-c2ccccc2)cc(-c2ccc(Nc3nc(Nc4ccc(F)cc4)nc(Nc4ccc(F)cc4)n3)cc2)nc1N	72.9%	101%	96.2%	80.5%	104%	46.8%	89%	86.2%	83.9%	81.9%
Cc1ccccc1NC(=O)N/C(N)=N/c1nc(C)c(C)s1	42.7%	60%	46.2%	43.9%	10.5%	73.6%	16.3%	40.2%	51.4%	10.1%
O=c1cc(-c2ccc(Cl)cc2)[nH]c2ccccc12	83.2%	87%	92.3%	79.3%	90.8%	73.3%	80.9%	91.2%	82.4%	99.7%
Cc1cc(NCc2cc(Nc3ccnc4cc(Cl)ccc34)ccc2F)nc(N2CCCC2)n1	32.9%	65.8%	30.6%	-13.3% (active)	-51.7% (active)	41.3%	-40.3% (active)	8.66% (active)	-83.9% (active)	-78.4% (active)
C#CCOc1nc(C)cc(C)c1C#N	95.6%	97%	105%	92.2%	102%	71.4%	89.3%	97.7%	99.6%	111%
O=C1/C(=C/c2ccc(F)cc2)C=C(c2ccccc2)N1CCc1ccccc1	70.8%	51.9%	65.6%	-3.68% (active)	61.3%	7.45% (active)	42.9%	40.8%	27.6%	71.9%
COc1ccc(NC(=O)CSc2nc(C)c(C(C)=O)n2-c2ccc([N+](=O)[O-])cc2)cc1	88.2%	89%	92.7%	95.7%	103%	112%	88.9%	90.6%	83.9%	102%
COc1cccc(C(=O)NCCNc2cc(-c3cn(-c4ccccc4)nc3-c3cccc(OC)c3)ccn2)c1	59.7%	77.3%	92.6%	61%	57.4%	46.2%	35.8%	43.6%	50.5%	59%
CC(C)(C)CC(C)(C)Nc1c(-c2ccncc2)nc2cnccn12	99.2%	90.3%	103%	104%	105%	87.1%	87.1%	96.4%	96.6%	101%
CCOc1c(C#N)nnc2c(C#N)c(NC(=O)c3ccccc3)nn12	90.8%	92.6%	95%	96.6%	111%	89.3%	95%	95%	98.4%	107%
COC(=O)c1c2c(c(C)[n+]([O-])c1C)C(=O)C(NCc1ccc(F)c(Cl)c1)=CC2=O	16.3%	84.3%	3.24% (active)	28.3%	7.33% (active)	19%	-26.6% (active)	1.3% (active)	-93.5% (active)	-75.5% (active)
COc1cccc2c1C(=O)c1c(O)c3c(c(O)c1C2=O)CC(O)(/C(C)=N/NC(=O)CCCCC(=O)N/N=C(\C)C1(O)Cc2c(O)c4c(c(O)c2C(OC2CC(N)C(O)C(C)O2)C1)C(=O)c1c(OC)cccc1C4=O)CC3OC1CC(N)C(O)C(C)O1 (stereo not given)	-31.9% [5 µM] (active)	-56.1% [5 µM] (active)	-10.2% [5 µM] (active)	-1.23% [5 µM] (active)	-10.2% [5 µM] (active)	-50.7% [5 µM] (active)	-57.7% [5 µM] (active)	-22% [5 µM] (active)	4.75% [5 µM] (active)	-91.9% [5 µM] (active)
NS(=O)(=O)c1ccc(-n2nc(C(=O)N/N=C\c3ccc(F)cc3)cc2-c2ccc(Cl)cc2)cc1	84.2%	82.7%	89.6%	74.1%	99.4%	56%	78.4%	95.1%	105%	116%
O=C(/C=C/c1ccco1)c1ccc(Nc2nc(Nc3ccc(F)cc3)nc(Nc3ccc(Cl)cc3)n2)cc1	59.5%	86%	48.3%	96.2%	61.7%	44.2%	76.8%	38.3%	84.4%	35.9%
Cc1ccc(-c2c(-c3ccccc3)c(=O)oc3ccc(C)cc23)cc1	96.1%	89.6%	97.8%	101%	93.8%	84%	107%	91%	105%	91.4%
N=C(N)c1ccc(-c2ccc(-c3cncc4ccccc34)s2)s1	-53.2% (active)	-50.6% (active)	-90.9% (active)	-84.8% (active)	-78.6% (active)	-82.6% (active)	-69.6% (active)	-85.8% (active)	-84.6% (active)	-78.1% (active)
O=C(NCCCNc1cc(-c2cn(-c3ccccc3)nc2-c2cccc(O)c2)ccn1)c1ccc(F)cc1	42%	58.9%	62.8%	26.2%	27.9%	14.4%	9.35% (active)	16.1%	-49.4% (active)	-59.1% (active)
CCOc1ccccc1-c1cc(-c2cccs2)c(C#N)c(=O)[nH]1	86.1%	90.9%	83.9%	81.5%	93.8%	64.7%	75.5%	91.2%	92.1%	114%
CC1(C)CC(=O)CC2(C1)N=C(N)Nc1nc3ccccc3n12 (stereo not given)	101%	95.6%	117%	119%	111%	87.3%	69.6%	97.9%	107%	102%
N#Cc1c(N)nn(C(=O)c2ccc(NC(=O)c3ccccn3)cc2)c1-c1ccc(Cl)cc1	20%	20.1%	22.2%	-18.4% (active)	15.9%	7.04% (active)	36.3%	35.4%	9.76% (active)	1.15% (active)
Cc1c(O)cc(-c2cnc(N/N=C\c3ccc(Cl)cc3)s2)c(O)c1C	91.5%	87.2%	96.9%	98.6%	100%	81.1%	65.1%	85.1%	110%	106%
C=CCn1c(C)nc2cc(Nc3nc(N4CCCC4)nc4ccccc34)ccc21	88.6%	97.7%	113%	90.6%	81.2%	81.3%	127%	74.6%	75.9%	92.6%
S=C(Cc1ccc2c(c1)CCCC2)N1CCOCC1	98.4%	110%	94.8%	89.8%	107%	121%	81.3%	93.2%	101%	106%

Source: PubChem BioAssay (NCI)
